Inconclusive results are not listed. Calls of active or inactive are those of the source. The call rests on the fitted dose curve; in most records, active means well fitted curve in the direction sought with a large enough effect; inconclusive means small, poorly fitted or top-dose-only effect, or another doubt; inactive means no such curve, though single readings can be large; an effect the other way counts as inactive or inconclusive.
What was measured:
[1] = target: Glutathione peroxidase 1 (Homo sapiens) (UniProt P07203); assay: Primary qHTS Assay for Inhibitors of Recombinant Selenoprotein Glutathione Peroxidase 1 (GPX1) (AID 1845191); further: nearly all actives have a fitted effect of over 65% in size; on activity, negative = inhibition: on the % scale 0 is the no-effect control and ±100 the full control effect
Outline: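 GR-coupled assay: compounds preincubated 30 min at room temperature with GPX1, then reaction started with CHP; final 10 nM GPX1, 1 mM GSH, 0.5 mM CHP, 0.5 mM NADPH, 100 nM GR, 0.01% BSA, pH 7.5 Tris buffer. NADPH fluorescence (340/450 nm) read at 0 and 15 min.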

[2] = target: Phospholipid hydroperoxide glutathione peroxidase GPX4 (Homo sapiens) (UniProt P36969); assay: Primary qHTS Assay for Inhibitors of Recombinant Selenoprotein Glutathione Peroxidase 4 (GPX4) (AID 1845192); further: nearly all actives have a fitted effect of over 65% in size; on activity change, negative = inhibition: series mostly up to about 50 µM; on the % scale 0 is the no-effect control and ±100 the full control effect
Outline: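 GR-coupled assay: recombinant GPX4 preincubated 30 min with compound at room temperature; final 200 nM GPX4, 1 mM GSH, 0.5 mM cumene hydroperoxide, 0.5 mM NADPH, 100 nM GR, 0.01% BSA, pH 7.5 Tris. NADPH fluorescence (340/450 nm) read at 0 and 15 min.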

[3] = target: Luciferin 4-monooxygenase (Photinus pyralis) (UniProt P08659); assay: Primary firefly luciferase (FLuc) qHTS assay for identification of artifact compounds. (AID 1845220); further: nearly all actives have a fitted effect of over 60% in size;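 on activity change, negative = inhibition: series mostly up to about 54 µM; plate controls were DMSO vehicle for no effect and no enzyme for full effect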
Outline: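 D-luciferin and ATP (10 uM each, final) in Tris acetate buffer pH 7.6 were incubated with compounds for 15 min at room temperature. The reaction was started with 10 nM Photinus pyralis luciferase and luminescence read after 5 min. Percent inhibition was fitted to a 4-parameter Hill equation.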

[4] = Primary fluorescence-based thiol-reactive (MSTI) qHTS assay for identification of artifact compounds. (AID 1845221); further: nearly all actives have a fitted effect of over 65% in size; further: potency means the concentration at half of the fitted maximal effect;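 on activity change, negative = thiol reactive: series mostly up to about 54 µM; thiol-reactive compounds lower the probe fluorescence signal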
Outline: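 Compounds were incubated 1 h at room temperature in the dark with the MSTI probe (4 uM) in PBS pH 7.4, 2% DMSO. Signals were normalized between Acetyl-MSTI and MSTI.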

[5] = tested on: Nanoluciferase (engineered Oplophorus gracilirostris luciferase); assay: Primary Nanoluciferase (NLuc) qHTS assay for identification of artifact compounds. (AID 1845222);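 further: series mostly up to about 54 µM; 0% = DMSO and -100% = no enzyme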
Outline: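 Diluted conditioned medium from NLuc-expressing S16 cells treated with compounds for 15 min at room temperature, then Nano-Glo substrate added; luminescence read after 5 min. Percent inhibition versus no-enzyme and DMSO controls fitted to 4-parameter Hill equation.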

Sequence of Phospholipid hydroperoxide glutathione peroxidase GPX4 (Homo sapiens) (P36969 whole entry, looked up): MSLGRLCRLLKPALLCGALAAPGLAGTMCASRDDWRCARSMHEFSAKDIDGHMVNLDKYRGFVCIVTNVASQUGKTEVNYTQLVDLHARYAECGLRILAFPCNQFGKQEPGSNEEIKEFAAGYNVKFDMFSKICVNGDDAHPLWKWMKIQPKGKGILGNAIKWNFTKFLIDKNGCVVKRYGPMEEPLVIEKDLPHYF
Sequence of Glutathione peroxidase 1 (Homo sapiens) (P07203 whole entry, looked up): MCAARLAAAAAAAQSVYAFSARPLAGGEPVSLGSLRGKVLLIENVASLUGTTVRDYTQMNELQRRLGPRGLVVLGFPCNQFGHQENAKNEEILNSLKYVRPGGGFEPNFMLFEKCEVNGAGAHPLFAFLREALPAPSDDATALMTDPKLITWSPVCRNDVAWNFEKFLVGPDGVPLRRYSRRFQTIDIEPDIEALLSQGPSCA

CC1(C)CC[C@]2(C(=O)O)CC[C@]3(C)C(=CCC4[C@@]5(C)CCC(O[C@@H]6OC[C@H](O)[C@H](O)[C@H]6O[C@@H]6O[C@H](CO)[C@@H](O)[C@H](O)[C@H]6O)[C@@](C)(CO)C5CC[C@]43C)[C@@H]2C1 (stereo not given in full)
inactive: Potency [1] | Potency [2] | Potency [3] | Potency [4] | Potency [5]

COC(=O)[C@@]1(O)C=CC[C@@H]2[C@@]3(C)C[C@@H](c4ccoc4)OC(=O)[C@H]3CC[C@]21C
inactive: Potency [1] | Potency [2] | Potency [3] | Potency [4] | Potency [5]

CC(C#N)C(C)O[C@@H]1O[C@H](CO)[C@@H](O)[C@H](O)[C@H]1O (stereo not given in full)
inactive: Potency [1] | Potency [2] | Potency [3] | Potency [5]
active: Potency [4] 26.7 µM

C=C1C(O[C@@H]2O[C@H](CO)[C@@H](O)[C@H](O)[C@@H]2O)CC2C(C)(C)C(O)CCC2(C)C1CC/C(C)=C\CO (stereo not given in full)
inactive: Potency [1] | Potency [2] | Potency [3] | Potency [4] | Potency [5]

CO[C@@]12CC3[C@@H]([C@@H](O)[C@@H](OC(C)=O)C4[C@](C)(COC(C)=O)CCC[C@]34C)[C@@H](C)C1=CC(=O)O2 (stereo not given in full)
inactive: Potency [1] | Potency [2] | Potency [3] | Potency [4] | Potency [5]

COc1cc(C)c(C(=O)O[C@H]2[C@@H](O)[C@H](n3ccc(=O)[nH]c3=O)O[C@@H]2CO)c(OC)c1
inactive: Potency [1] | Potency [2] | Potency [3] | Potency [4] | Potency [5]

CNC(=O)[C@H]1O[C@@H](n2cnc3c(NCc4ccc(N)c(I)c4)ncnc32)[C@H](O)[C@@H]1O
inactive: activity, negative = inhibition [1] 3.67% [at 9.52 µM] | activity change, negative = inhibition [2] -1.09% [at 9.73 µM] | outcome [3] inactive [at 11.6 µM] | activity change, negative = thiol reactive [4] 20.2% [at 11.5 µM] | activity, negative = inhibition [5] -0.867% [at 11.6 µM]

Nc1ncnc2c1ncn2[C@H]1CCCO1
inactive: Potency [1] | Potency [2] | Potency [3] | Potency [4] | Potency [5]

CC(=O)O[C@@H]1[C@H](O[C@@H]2O[C@H](CO)[C@@H](O)[C@H](O)[C@H]2O)[C@@H](O[C@@H]2O[C@@H](C)[C@H](O)[C@@H](O[C@@H]3O[C@H](CO)[C@@H](O)[C@H](O)[C@H]3O)[C@H]2O)[C@H](OC(=O)C23CCC4(C)C(=CCC5C6(C)CC(O)C(O[C@@H]7O[C@H](C(=O)O)[C@@H](O)[C@H](O)[C@H]7O)C(C)(C(=O)O)C6CCC54C)C2CC(C)(C)CC3O)O[C@@H]1C (stereo not given in full)
inactive: outcome [1] inactive [at 9.52 µM] | activity change, negative = inhibition [2] 1.73% [at 9.73 µM] | outcome [3] inactive [at 11.6 µM] | activity change, negative = thiol reactive [4] 205% [at 11.5 µM] | activity, negative = inhibition [5] 0% [at 11.6 µM]

CC(=O)O[C@H]1CC[C@@]2(CI)C(=CC[C@@H]3[C@@H]2CC[C@]2(C)[C@@H]([C@H](C)CCCC(C)C)CC[C@@H]32)C1
inactive: activity, negative = inhibition [1] 1.81% [at 9.52 µM] | activity change, negative = inhibition [2] 1.73% [at 9.73 µM] | activity change, negative = inhibition [3] 3.6% [at 11.6 µM] | activity change, negative = thiol reactive [4] -0.863% [at 11.5 µM] | activity, negative = inhibition [5] -1.76% [at 11.6 µM]

COc1cc(C2Oc3c(OC)cc(/C=C/C(=O)OC[C@H]4O[C@@H](OC(C)(C)C(=O)O)[C@H](O)[C@@H](O)[C@@H]4O)cc3C2CO)ccc1O (stereo not given in full)
inactive: Potency [1] | Potency [2] | Potency [3] | Potency [4] | Potency [5]

C[C@@H]1O[C@@H](OC[C@H]2O[C@@H](OCC3CCC4CC3C4(C)C)[C@H](O)[C@@H](O)[C@@H]2O)[C@H](O)[C@H](O)[C@H]1O (stereo not given in full)
inactive: Potency [1] | Potency [2] | Potency [3] | Potency [5]
active: Potency [4] 11.6 µM

Nc1ccn([C@@H]2C(F)=C(CO)[C@@H](O)[C@H]2O)c(=O)n1
inactive: Potency [1] | Potency [2] | Potency [3] | Potency [4] | Potency [5]

O=C(O[C@@H]1O[C@H](CO)[C@@H](O)[C@H](O)[C@H]1O)c1c(O)cc(O)cc1/C=C/c1ccccc1
active: Potency [4] 7.33 µM
inactive: Potency [1] | Potency [2] | Potency [3] | Potency [5]

CC(C)C(C#N)O[C@@H]1O[C@H](CO[C@@H]2OC[C@](O)(CO)[C@H]2O)[C@@H](O)[C@H](O)[C@H]1O (stereo not given in full)
inactive: Potency [1] | Potency [2] | Potency [3] | Potency [4] | Potency [5]

COc1cc([C@H]2OC[C@]3(OC(C)=O)[C@@H](c4ccc(O[C@@H]5O[C@H](CO)[C@@H](O)[C@H](O)[C@H]5O)c(OC)c4)OC[C@H]23)ccc1O
inactive: Potency [1] | Potency [2] | Potency [3] | Potency [4] | Potency [5]

COCCN(C)Cc1ccc2nc3sc(C(=O)N(C)C4CCCCC4)cn3c2c1
inactive: Potency [1] | Potency [2] | Potency [3] | Potency [4] | Potency [5]

— PubChem BioAssay (NCATS)
